This is one part of the list. No count for the full screen is at hand.
Target: furin, P09958
Test: furin cleavage Z-score vs untreated control; higher = more cleavage, active = 3.5 or more, inactive = 1 or less, 8 variable residues between constant flanks
Summary of the method: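 The cleavage Z-score is the log read count relative to furin-free reactions, lowess-adjusted and scaled by median absolute deviation. Counts came from sequencing DNA released from bead-bound 8-mer peptide–cDNA fusions after digestion with purified furin for 7.5, 15 or 30 min.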
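Note: purified furin at 1:10 enzyme:substrate in 50 mM HEPES pH 7.5.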

Chain of furin, P09958 (P09958 whole entry): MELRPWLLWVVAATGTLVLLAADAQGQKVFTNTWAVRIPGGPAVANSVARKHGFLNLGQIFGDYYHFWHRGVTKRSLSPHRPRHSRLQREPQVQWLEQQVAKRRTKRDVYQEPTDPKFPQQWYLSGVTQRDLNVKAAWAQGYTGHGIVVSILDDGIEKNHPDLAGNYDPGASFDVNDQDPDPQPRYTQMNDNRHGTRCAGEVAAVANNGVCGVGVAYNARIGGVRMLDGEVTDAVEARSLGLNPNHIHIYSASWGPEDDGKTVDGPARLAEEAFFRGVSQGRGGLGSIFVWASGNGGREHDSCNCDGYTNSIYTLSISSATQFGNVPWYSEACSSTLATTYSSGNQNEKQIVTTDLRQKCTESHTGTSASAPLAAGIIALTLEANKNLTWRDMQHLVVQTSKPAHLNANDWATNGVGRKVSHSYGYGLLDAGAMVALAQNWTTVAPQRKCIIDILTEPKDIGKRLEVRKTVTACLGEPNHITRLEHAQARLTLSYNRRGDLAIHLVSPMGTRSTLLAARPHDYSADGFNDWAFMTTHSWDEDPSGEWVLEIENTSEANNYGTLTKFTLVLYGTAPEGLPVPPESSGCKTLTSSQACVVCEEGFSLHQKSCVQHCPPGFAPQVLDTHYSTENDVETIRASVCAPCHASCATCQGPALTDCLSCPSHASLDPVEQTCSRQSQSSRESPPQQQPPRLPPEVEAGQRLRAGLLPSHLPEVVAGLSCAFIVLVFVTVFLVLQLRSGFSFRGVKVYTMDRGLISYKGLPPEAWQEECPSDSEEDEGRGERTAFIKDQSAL

Row | Sequence | furin cleavage Z-score (7.5 min) | furin cleavage Z-score (15 min) | furin cleavage Z-score (30 min)
1 | CAECTTPCSGAGNASASA [HC1144] | -0.495 (inactive) | -0.922 (inactive) | -0.582 (inactive)
2 | CAITSCSSNVAGNASASA [HC1552] | 0.153 (inactive) | 0.128 (inactive) | 0.563 (inactive)
3 | CAEVVTSTRVAGNASASA [HC2233] | -0.495 (inactive) | 0.515 (inactive) | -0.63 (inactive)
4 | CAATSRKRRVAGNASASA [FS-1311] | 7.4 (active) | 11 (active) | 9.97 (active)
5 | CARSVRKVIVAGNASASA [FS-3099] | 0.811 (inactive) | -1.26 (inactive) | 0.845 (inactive)
6 | CALSARRFRVAGNASASA [FS-1371] | 0.442 (inactive) | -0.766 (inactive) | 0.226 (inactive)
7 | CAAIIPDREVAGNASASA [HC1007] | -0.132 (inactive) | -0.083 (inactive) | -0.0846 (inactive)
8 | CAAIGRSRRVAGNASASA [FS-114] | 2.54 | 1.95 | 4.65 (active)
9 | CAKSVRKRRVAGNASASA [FS-603] | 10.7 (active) | 11.6 (active) | 9.56 (active)
10 | CADDDKIVGGAGNASASA [EK7] | -1.75 (inactive) | -1.15 (inactive) | -0.908 (inactive)
11 | CASTGFTKVCAGNASASA [HC439] | 0.727 (inactive) | -0.241 (inactive) | 0.58 (inactive)
12 | CAPISYANGSAGNASASA [HC396] | 0.358 (inactive) | -0.237 (inactive) | 0.768 (inactive)
13 | CACEECSQHLAGNASASA [HC1680] | -0.324 (inactive) | -2.23 (inactive) | -0.379 (inactive)
14 | CARFYRSRKKAGNASASA [FS-1707] | 0.676 (inactive) | 1.31 | 0.114 (inactive)
15 | CARRNRRRREAGNASASA [FS-494] | 12 (active) | 13.6 (active) | 9.7 (active)
16 | CARDARRLKEAGNASASA [FS-2900] | 0.375 (inactive) | -1.38 (inactive) | -0.471 (inactive)
17 | CAVSAEEYVEAGNASASA [HC1203] | -1.9 (inactive) | 0.0508 (inactive) | 0.782 (inactive)
18 | CALHGRRRREAGNASASA [FS-456] | 12.8 (active) | 11.9 (active) | 10.7 (active)
19 | CAVFARHLREAGNASASA [FS-921] | 5.03 (active) | 6.28 (active) | 4.54 (active)
20 | CALNRRRRREAGNASASA [FS-355] | 12.7 (active) | 12.9 (active) | 8.21 (active)
21 | CACCTTPCSGAGNASASA [HC1960] | -1.19 (inactive) | -0.424 (inactive) | -0.858 (inactive)
22 | CAWCLWWLQYAGNASASA [HC581] | -0.105 (inactive) | -0.224 (inactive) | -0.828 (inactive)
23 | CAWFGCTWMNAGNASASA [HC435] | -0.725 (inactive) | 1.68 | 1.37
24 | CATDFDQGWGAGNASASA [HC392] | -0.591 (inactive) | -2.3 (inactive) | -1.94 (inactive)
25 | CAGGGGGGGGAGNASASA [NE1] | 1.03 | 0.409 (inactive) | 1.54
26 | CAMSGEVPSTAGNASASA [HC1095] | -0.208 (inactive) | -0.846 (inactive) | 0.503 (inactive)
27 | CAGGGRTRREAGNASASA [FS-427] | 3.88 (active) | 3.57 (active) | 2.42
28 | CAEGGRRRREAGNASASA [FS-1318] | 4.58 (active) | 3.64 (active) | 2.94
29 | CAMSGRRLREAGNASASA [FS-1468] | 3.25 | 3.96 (active) | 3.6 (active)

Source: the supplement of paper PMC3545927
